Measurements published in PubChem BioAssay.
“And” between values parts separate entries of the source, which are not always exact repeats. Equal entries are not always repeated. A number with no mark means an inactive call. No rule for the calls is given here.

test system: Botulinum neurotoxin type F light chain protease (Clostridium botulinum); assay: Clostridium botulinum type F light chain protease inhibitors, microsphere substrate cleavage, validation (AID 588459); conditions: multiplex microsphere protease substrate cleavage assay, flow cytometry; at 10 µM; active compounds read high

SMILES	inhibition
C[C@H](NC(=O)C1(c2ccccc2)CCN(C(=O)[C@H]2CSCN2C(=O)OC(C)(C)C)CC1)C(=O)O	-0.9%
CC(=O)c1c(C)c(C)c2n1CCn1c(C)ccc1-2	-0.2%
CCOC(=O)C1=C(C)NC(C)=C(C(=O)OC)C1c1cccc([N+](=O)[O-])c1 (stereo not given)	-1.6%
C[C@]12CC[C@@H]3c4ccc(O)cc4C(=O)C[C@H]3[C@@H]1CC[C@@H]2O	1.2%
OCCC1CN(Cc2ccccc2-c2ccco2)CCN1C1CCCC1 (stereo not given)	4.4%
COc1cc(C)nc(-n2nc(C)cc2OC)n1	0.2%
CCCN1C[C@H](CSC)C[C@@H]2c3cccc4[nH]cc(c34)C[C@H]21	-8.5%
CC(=O)OCC(=O)[C@H]1CC[C@H]2[C@@H]3CC=C4C[C@@H](O)CC[C@]4(C)[C@H]3CC[C@]12C	-1.9%
CC(=O)Nc1ccc(OS(=O)(=O)c2c(C)cc(C)cc2C)cc1	-3.3%
O=c1[nH]c(Cc2ccccc2)nc2c1oc1ccccc12	4.2%
COc1ccc(O)c(C2=Nc3ccccc3N=C(c3ccccc3)C2)c1	0.8%
Cc1nc(-c2coc3c(CN(C)C)c(O)ccc3c2=O)cs1	-2.2%
Cc1ccc(C(=O)O)cc1NC(=O)c1cccs1	-1.2%
CC[C@]1(O)C[C@@H]2CN(CCc3c([nH]c4ccccc34)[C@@](C(=O)OC)(c3cc4c(cc3OC)N(C)[C@H]3[C@@](O)(C(=O)OC)[C@H](OC(C)=O)[C@]5(CC)C=CCN6CC[C@]43[C@@H]65)C2)C1	16.1%
Cn1c(=O)[nH]c(=O)c2c1nc(NCc1ccco1)n2CCCc1ccccc1	-0.8%
CC1=NN(C(=O)c2ccc(Br)cc2)C(O)(c2ccccc2)C1 (stereo not given)	-2.9%
CCNC(=O)c1sc2cc(C)ccc2c1Cl	2.4%
O=CNC1CCCc2c1[nH]c1ccc(Cl)cc21 (stereo not given)	-1.4%
N=c1c[n+](N2CCOCC2)[n-]o1	-6.3%
CN1CCN(C2=Nc3ccccc3Oc3ccc(Cl)cc32)CC1	-0.8%

SMILES	inhibition
COc1ccc(C(=O)Nc2cccc3cccnc23)cc1OC	-2.2%
Nc1ccc(S(=O)(=O)NC(=O)c2ccccc2)cc1	1.2%
Cc1ccc(C2=NOC(=O)/C2=C\C=C\c2ccccc2)cc1	2.1%
CC(C)Oc1cccc(C(=O)N2CCCC2)c1	2.3%
CCOc1ccc(C(=O)/C=C/c2cc(OC)c(OC)c(OC)c2)cc1	0.5%
CCOC(=O)C(NC(C)=O)C(O)c1ccc([N+](=O)[O-])cc1 (stereo not given)	7.5%
COc1ccc2c(c1)C=CC1(O2)N(CCO)c2ccccc2C1(C)C (stereo not given)	3%
COc1cc(Cc2cnc(N)nc2N)cc(OC)c1OC	4.4% and 6.3%
C/C(NC(=O)c1cccs1)=C1\C(=O)C[C@@H]2[C@H]1C2(C)C	3%
Cc1cccc(NC(=O)c2cc3ccccc3o2)c1	1.3%
CC12COC3(C(=O)Nc4ccc(F)cc4)CC1CCC32C (stereo not given)	3.3%
C=CCn1c(SCC(=O)NC2CCCCC2)nc2ccccc2c1=O	-0.1%
COc1ccc(Cc2noc(CN(C)CC3(N4CCOCC4)CCCCC3)n2)cc1OC	7.7%
O=C(c1ccc(O)cc1)c1ccc(O)cc1O	-0.9%
COc1ccc(-c2c(C)c3ccc(OCC(C)=O)cc3oc2=O)cc1	-3.2%
COc1cccc(OCc2cc(C3Nc4ccccc4C(=O)N3Cc3ccco3)ccc2OC)c1 (stereo not given)	-1%
Cc1ccccc1NC(=O)C1c2ccccc2Oc2ccccc21	0.4%
COc1cc2c(cc1NCc1ccc3c(c1)OCO3)oc1ccccc12	-2.5%
C=CCn1c(N2CCCCCC2)nc2c1c(=O)n(C)c(=O)n2C	0.2%
O=C1C(=O)N2C(=C1C(=O)N1CCCCCC1)c1ccccc1CC21CCCC1	0.3%

biological target: Botulinum neurotoxin type A (Clostridium botulinum) (UniProt P0DPI0); assay: BoNT/A light chain protease inhibitors, biochemical, multiplex microsphere flow cytometry, validation set (AID 588460); conditions: at 10 µM, active compounds read high
Sequence (P0DPI0 whole entry, looked up): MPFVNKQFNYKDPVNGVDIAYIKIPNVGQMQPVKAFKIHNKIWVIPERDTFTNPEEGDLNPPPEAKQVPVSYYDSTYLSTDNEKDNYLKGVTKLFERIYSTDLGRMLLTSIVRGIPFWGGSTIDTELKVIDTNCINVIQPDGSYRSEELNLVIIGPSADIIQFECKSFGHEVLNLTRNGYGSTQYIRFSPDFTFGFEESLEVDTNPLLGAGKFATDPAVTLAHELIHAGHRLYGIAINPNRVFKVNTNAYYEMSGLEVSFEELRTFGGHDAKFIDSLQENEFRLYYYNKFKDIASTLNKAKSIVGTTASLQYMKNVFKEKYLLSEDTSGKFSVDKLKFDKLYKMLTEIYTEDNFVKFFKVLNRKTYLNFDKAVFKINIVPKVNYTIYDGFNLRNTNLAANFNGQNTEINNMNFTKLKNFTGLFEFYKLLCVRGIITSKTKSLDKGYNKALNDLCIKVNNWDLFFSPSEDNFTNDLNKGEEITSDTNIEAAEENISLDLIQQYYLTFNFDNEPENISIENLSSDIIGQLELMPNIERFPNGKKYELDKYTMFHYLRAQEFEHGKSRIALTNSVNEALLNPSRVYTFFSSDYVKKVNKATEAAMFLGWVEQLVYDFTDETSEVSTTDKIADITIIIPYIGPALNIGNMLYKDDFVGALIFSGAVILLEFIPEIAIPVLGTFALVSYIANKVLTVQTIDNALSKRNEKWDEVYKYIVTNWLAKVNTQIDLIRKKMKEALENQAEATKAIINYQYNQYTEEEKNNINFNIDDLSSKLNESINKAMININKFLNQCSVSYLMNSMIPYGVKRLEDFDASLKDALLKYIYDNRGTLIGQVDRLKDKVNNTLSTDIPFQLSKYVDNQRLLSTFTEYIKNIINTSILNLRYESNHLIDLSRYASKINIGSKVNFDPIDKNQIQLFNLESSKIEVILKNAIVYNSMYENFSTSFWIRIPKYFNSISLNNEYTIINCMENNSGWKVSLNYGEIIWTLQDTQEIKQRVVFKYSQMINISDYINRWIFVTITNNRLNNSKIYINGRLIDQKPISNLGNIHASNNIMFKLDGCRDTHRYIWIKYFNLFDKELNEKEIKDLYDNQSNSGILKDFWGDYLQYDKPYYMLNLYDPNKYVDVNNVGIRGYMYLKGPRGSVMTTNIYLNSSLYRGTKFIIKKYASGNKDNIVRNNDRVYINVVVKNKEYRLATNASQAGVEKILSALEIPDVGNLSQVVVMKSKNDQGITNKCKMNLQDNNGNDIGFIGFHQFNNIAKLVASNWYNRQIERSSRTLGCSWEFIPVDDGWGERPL

SMILES	inhibition
C[C@H](NC(=O)C1(c2ccccc2)CCN(C(=O)[C@H]2CSCN2C(=O)OC(C)(C)C)CC1)C(=O)O	-2%
CC(=O)c1c(C)c(C)c2n1CCn1c(C)ccc1-2	-0.1%
CCOC(=O)C1=C(C)NC(C)=C(C(=O)OC)C1c1cccc([N+](=O)[O-])c1 (stereo not given)	0.4%
C[C@]12CC[C@@H]3c4ccc(O)cc4C(=O)C[C@H]3[C@@H]1CC[C@@H]2O	-1.3%
OCCC1CN(Cc2ccccc2-c2ccco2)CCN1C1CCCC1 (stereo not given)	0.5%
COc1cc(C)nc(-n2nc(C)cc2OC)n1	-1.5%
CCCN1C[C@H](CSC)C[C@@H]2c3cccc4[nH]cc(c34)C[C@H]21	-1.6%
CC(=O)OCC(=O)[C@H]1CC[C@H]2[C@@H]3CC=C4C[C@@H](O)CC[C@]4(C)[C@H]3CC[C@]12C	-1.3%
CC(=O)Nc1ccc(OS(=O)(=O)c2c(C)cc(C)cc2C)cc1	-1%
O=c1[nH]c(Cc2ccccc2)nc2c1oc1ccccc12	0.2%
COc1ccc(O)c(C2=Nc3ccccc3N=C(c3ccccc3)C2)c1	0.8%
Cc1nc(-c2coc3c(CN(C)C)c(O)ccc3c2=O)cs1	-0.6%
Cc1ccc(C(=O)O)cc1NC(=O)c1cccs1	0%
CC[C@]1(O)C[C@@H]2CN(CCc3c([nH]c4ccccc34)[C@@](C(=O)OC)(c3cc4c(cc3OC)N(C)[C@H]3[C@@](O)(C(=O)OC)[C@H](OC(C)=O)[C@]5(CC)C=CCN6CC[C@]43[C@@H]65)C2)C1	3.4%
Cn1c(=O)[nH]c(=O)c2c1nc(NCc1ccco1)n2CCCc1ccccc1	-0.7%
CC1=NN(C(=O)c2ccc(Br)cc2)C(O)(c2ccccc2)C1 (stereo not given)	-0.4%
CCNC(=O)c1sc2cc(C)ccc2c1Cl	-1.2%
O=CNC1CCCc2c1[nH]c1ccc(Cl)cc21 (stereo not given)	0.2%
N=c1c[n+](N2CCOCC2)[n-]o1	0.1%
CN1CCN(C2=Nc3ccccc3Oc3ccc(Cl)cc32)CC1	-1.8%

SMILES	inhibition
COc1ccc(C(=O)Nc2cccc3cccnc23)cc1OC	-2.2%
Nc1ccc(S(=O)(=O)NC(=O)c2ccccc2)cc1	1.3%
Cc1ccc(C2=NOC(=O)/C2=C\C=C\c2ccccc2)cc1	1%
CC(C)Oc1cccc(C(=O)N2CCCC2)c1	-0.3%
CCOc1ccc(C(=O)/C=C/c2cc(OC)c(OC)c(OC)c2)cc1	-0.5%
CCOC(=O)C(NC(C)=O)C(O)c1ccc([N+](=O)[O-])cc1 (stereo not given)	2.6%
COc1ccc2c(c1)C=CC1(O2)N(CCO)c2ccccc2C1(C)C (stereo not given)	-0.7%
COc1cc(Cc2cnc(N)nc2N)cc(OC)c1OC	0% and -0.2%
C/C(NC(=O)c1cccs1)=C1\C(=O)C[C@@H]2[C@H]1C2(C)C	0.5%
Cc1cccc(NC(=O)c2cc3ccccc3o2)c1	-0.4%
CC12COC3(C(=O)Nc4ccc(F)cc4)CC1CCC32C (stereo not given)	1%
C=CCn1c(SCC(=O)NC2CCCCC2)nc2ccccc2c1=O	-1.1%
COc1ccc(Cc2noc(CN(C)CC3(N4CCOCC4)CCCCC3)n2)cc1OC	4.3%
O=C(c1ccc(O)cc1)c1ccc(O)cc1O	1.3%
COc1ccc(-c2c(C)c3ccc(OCC(C)=O)cc3oc2=O)cc1	-0.4%
COc1cccc(OCc2cc(C3Nc4ccccc4C(=O)N3Cc3ccco3)ccc2OC)c1 (stereo not given)	0.9%
Cc1ccccc1NC(=O)C1c2ccccc2Oc2ccccc21	-0.3%
COc1cc2c(cc1NCc1ccc3c(c1)OCO3)oc1ccccc12	-0.9%
C=CCn1c(N2CCCCCC2)nc2c1c(=O)n(C)c(=O)n2C	1.4%
O=C1C(=O)N2C(=C1C(=O)N1CCCCCC1)c1ccccc1CC21CCCC1	0.4%
